As usually defined, the AC50 is the midpoint of the concentration-response curve, whichever way the signal moves.

Results filed as inconclusive are left out. Activity calls are given as the source filed them. Rule for the calls, unless noted: active = hit-call score of the fitted dose curve at least 0.9, where 1 is the maximum; inactive = score below 0.9.

In assay [1] the target is Paired box protein Pax-6 (Homo sapiens) (UniProt P26367). Briefly: ATG_Pax6_CIS: Attagene CIS-FACTORIAL HepG2 Assay for human Paired Box 6 (PAX6) (AID 2282956). The settings on record: HepG2 CIS-FACTORIAL PAX6 reporter transcription, RNA readout; actives raise or lower the signal. The procedure, abridged:
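HepG2 cells transiently transfected with multiplexed cis-promoter reporter units (endogenous TF activity) were dosed for 24 h. Reporter mRNA was quantified by RT-PCR, 6-FAM labeling, HpaI digestion and capillary electrophoresis; bidirectional fitting versus DMSO baseline.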

Assay [2] in a line: ATG_PPRE_CIS: Attagene CIS-FACTORIAL HepG2 Assay for human Peroxisome Proliferator-activated Response Element (PPRE) (AID 2282958). The settings on record: HepG2 PPRE cis-element reporter, Attagene transcription factor profiling; actives raise or lower the signal. The procedure, abridged: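 Read-out: fluorescent reporter mRNA fragments resolved by capillary electrophoresis after RT-PCR. HepG2 cells carried transiently transfected PPRE-driven cis reporter constructs and were dosed for 24 h; gain or loss of signal fitted relative to DMSO.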

Assay [3] can be described thus: ATG_Sox_CIS: Attagene CIS-FACTORIAL HepG2 Assay for human SRY-box transcription factor (SOX) (AID 2282960). The settings on record: HepG2 Attagene cis-factorial SOX reporter, mRNA; actives raise or lower the signal. The procedure, abridged: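 Read-out: fluorescent RT-PCR products of SOX1-linked reporter transcripts resolved by capillary electrophoresis, fitted bidirectionally against DMSO. Transiently transfected HepG2 cells, 24 h after chemical exposure, endogenous transcription factor activity.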

The target of assay [4] is Transcription factor Sp1 (Homo sapiens) (UniProt P08047). The experiment in a line: ATG_Sp1_CIS: Attagene CIS-FACTORIAL HepG2 Assay for human Specificity Protein 1 (Sp1) (AID 2282961). The conditions noted are these: HepG2 Sp1 cis-reporter transcription, actives raise or lower the signal. The procedure, abridged: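 Read-out: fluorescence of 6-FAM-labeled, HpaI-digested RT-PCR products separated by capillary electrophoresis. HepG2 cells carried transfected cis-element reporter units and were exposed to chemicals for 24 h; gain or loss of signal fitted relative to DMSO.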
Sequence of Transcription factor Sp1 (Homo sapiens) (P08047 whole entry, looked up): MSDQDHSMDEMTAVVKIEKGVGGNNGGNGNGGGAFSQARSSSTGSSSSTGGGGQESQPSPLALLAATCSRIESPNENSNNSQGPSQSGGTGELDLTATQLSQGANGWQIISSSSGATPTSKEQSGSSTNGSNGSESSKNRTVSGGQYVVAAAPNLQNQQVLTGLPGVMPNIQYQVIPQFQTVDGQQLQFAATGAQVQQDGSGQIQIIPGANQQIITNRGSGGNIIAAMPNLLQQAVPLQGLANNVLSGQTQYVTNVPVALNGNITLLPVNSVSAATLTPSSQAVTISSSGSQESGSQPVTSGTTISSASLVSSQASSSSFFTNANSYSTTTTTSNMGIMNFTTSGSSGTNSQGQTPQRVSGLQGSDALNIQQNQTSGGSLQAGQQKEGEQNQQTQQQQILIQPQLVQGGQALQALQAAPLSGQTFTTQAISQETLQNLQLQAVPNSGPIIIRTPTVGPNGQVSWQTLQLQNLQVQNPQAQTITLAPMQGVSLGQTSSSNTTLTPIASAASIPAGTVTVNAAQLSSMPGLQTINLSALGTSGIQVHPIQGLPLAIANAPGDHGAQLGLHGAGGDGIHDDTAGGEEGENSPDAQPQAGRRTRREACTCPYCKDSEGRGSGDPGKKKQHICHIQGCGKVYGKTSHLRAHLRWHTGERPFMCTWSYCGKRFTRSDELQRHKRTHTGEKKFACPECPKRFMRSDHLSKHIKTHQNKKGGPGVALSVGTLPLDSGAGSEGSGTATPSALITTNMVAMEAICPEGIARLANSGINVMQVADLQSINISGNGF

Assay [5] is described as follows: ATG_SREBP_CIS: Attagene CIS-FACTORIAL HepG2 Assay for human Sterol Regulatory Element Binding (SREBP) (AID 2282962). The settings on record: HepG2 Attagene cis-factorial SREBP reporter, mRNA; actives raise or lower the signal. The procedure, abridged: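 HepG2 cells transiently transfected with multiplexed cis-element reporter units report endogenous transcription factor activity. After 24 h of chemical exposure, reporter mRNA was quantified by RT-PCR, 6-FAM labelling, HpaI digestion and capillary electrophoresis; bidirectional fits used DMSO as baseline.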

Assay [6] addresses Signal transducer and activator of transcription 3 (Homo sapiens) (UniProt P40763). Briefly: ATG_STAT3_CIS: Attagene CIS-FACTORIAL HepG2 Assay for human Signal Transducer and Activator of Transcription 3 (STAT3) (AID 2282963). The conditions noted are these: HepG2, Attagene cis-factorial STAT3 reporter transcription; actives raise or lower the signal. The procedure, abridged:
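Values derive from bidirectional fits relative to DMSO of reporter mRNA levels, measured by RT-PCR with capillary electrophoresis, in HepG2 cells carrying transiently transfected cis-regulated reporter units and exposed 24 h.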

A short description of assay [7]: ATG_TA_CIS: Attagene CIS-FACTORIAL HepG2 Assay for human TA Basal Promoter (AID 2282964). The conditions noted are these: HepG2 Attagene CIS-factorial TA basal promoter reporter; actives raise or lower the signal. The procedure, abridged:
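Read-out: fluorescent reporter-transcript fragments resolved by capillary electrophoresis after RT-PCR and HpaI digestion. Source: HepG2 cells carrying transiently transfected multi-reporter cis constructs, treated 24 h. Endpoint fitted bidirectionally relative to DMSO.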

Assay [8] in a line: ATG_TCF_b_cat_CIS: Attagene CIS-FACTORIAL HepG2 Assay for human T-Cell-Factor with beta-catenin (TCF/b-cat) (AID 2282965). The conditions noted are these: HepG2 TCF/beta-catenin cis-reporter transcription, actives raise or lower the signal. The procedure, abridged:
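HepG2, transient MRTU transfection, cis-element-driven reporters (endogenous TFs). 24 h compound exposure. Readout: reporter mRNA by RT-PCR + 6-FAM primer extension, HpaI digest, capillary electrophoresis. Gain/loss fit vs DMSO baseline.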

Assay [9] in a line: ATG_TAL_CIS: Attagene CIS-FACTORIAL HepG2 Assay for human TAL Basal Promoter (AID 2282966).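 Note: background control endpoint measuring basal TAL promoter reporter mRNA not a specific factor.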 The conditions noted are these: HepG2 Attagene cis-factorial TAL promoter reporter; actives raise or lower the signal. The procedure, abridged: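 Fluorescence of labelled reporter cDNA fragments, resolved by capillary electrophoresis, gave the readout. Human HepG2 liver cells carried transiently transfected cis-element reporter units and were treated for 24 hours; activity was fitted bidirectionally against DMSO.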

Assay [10] can be described thus: ATG_TGFb_CIS: Attagene CIS-FACTORIAL HepG2 Assay for human Transforming Growth Factor (TGF) (AID 2282967). The conditions noted are these: HepG2 Attagene CIS TGFb reporter, mRNA transcription; actives raise or lower the signal. The procedure, abridged:
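Transient MRTU transfection of HepG2 (FuGene 6). Dose 24 h. TriZol RNA, oligo(dT) RT, PCR, 6-FAM primer extension, HpaI cut, CE. Bidirectional fit, DMSO = baseline.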

A short description of assay [11]: ATG_VDRE_CIS: Attagene CIS-FACTORIAL HepG2 Assay for human Vitamin D Receptor Element (VDRE) (AID 2282968). The settings on record: HepG2 VDRE cis-reporter transcription, actives raise or lower the signal. The procedure, abridged: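 Cell-based multiplexed reporter format in human liver HepG2 cells, 24 h post-dose. Fluorescence from capillary electrophoresis of reporter cDNA gives the signal, with DMSO as negative control and baseline.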

Assay [12] has as its target Estrogen receptor (Homo sapiens) (UniProt P03372). Briefly: ATG_ERa_TRANS: Attagene TRANS-FACTORIAL HepG2 Assay for human Estrogen Receptor alpha (ERa) (AID 2282970; active = hit-call score of the fitted dose curve at least 0.9, where 1 is the maximum). The settings on record: HepG2 Attagene TRANS ERa GAL4 reporter, mRNA. The procedure, abridged: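 Human liver HepG2, transient transfection of multiple GAL4-UAS reporter units; TRANS format (exogenous NR-Gal4 chimera). 24 h dosing. Readout: reporter mRNA, RT-PCR, 6-FAM primer extension, HpaI digest, capillary electrophoresis. Positive direction vs DMSO.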

Assay [13] addresses X-box-binding protein 1 (Homo sapiens) (UniProt P17861). Briefly: ATG_Xbp1_CIS: Attagene CIS-FACTORIAL HepG2 Assay for human X-box Binding Protein 1 (XBP1) (AID 2282972). The settings on record: HepG2 XBP1 cis-element reporter, Attagene multiplex; actives raise or lower the signal. The procedure, abridged: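 HepG2 cells transiently transfected with cis-regulated multiple reporter transcription units; endogenous transcription factor activity measured 24 hours after chemical dosing. Reporter mRNA quantified by RT-PCR, 6-FAM primer extension, HpaI digestion and capillary electrophoresis; bidirectional fitting versus DMSO.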

A short description of assay [14]: ATG_M_19_TRANS: Attagene TRANS-FACTORIAL HepG2 Assay for M19 Transcription Factor (Internal Marker) (AID 2282974; active = hit-call score of the fitted dose curve at least 0.9, where 1 is the maximum). The settings on record: HepG2 Attagene TRANS-FACTORIAL M19 internal marker reporter. The procedure, abridged:
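24 h chemical exposure of transiently transfected HepG2 (MRTU library). RNA → oligo(dT) RT → PCR → 6-FAM labelling → HpaI cut → CE fluorescence. Positive-direction fit vs DMSO baseline; background internal-marker readout.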

The nature of assay [15]: ATG_GAL4_TRANS: Attagene TRANS-FACTORIAL HepG2 Assay for GAL4 (Internal Marker) (AID 2282976; active = hit-call score of the fitted dose curve at least 0.9, where 1 is the maximum). The settings on record: HepG2 Attagene TRANS GAL4 internal marker reporter. The procedure, abridged: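 First, HepG2 cells were transfected with reporter units under GAL4-UAS control. Next, they were treated with chemical for 24 h. Finally, RNA was reverse-transcribed, PCR-amplified, FAM-labelled and resolved by capillary electrophoresis, with induction scored against DMSO.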

Assay [16] in a line: ATG_PXRE_CIS: Attagene CIS-FACTORIAL HepG2 Assay for human Pregnane X Receptor Element (PXRE) (AID 2282957). The settings on record: HepG2 Attagene CIS-FACTORIAL PXRE reporter, mRNA; actives raise or lower the signal. The procedure, abridged: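 Transfect HepG2 with MRTUs (cis promoter elements); dose chemical, incubate 24 h; isolate RNA, RT with oligo(dT), PCR, 6-FAM label, HpaI cut, CE. Gain/loss fit vs DMSO.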

In assay [17] the target is Nuclear receptor subfamily 1 group I member 3 (Homo sapiens) (UniProt Q14994). The experiment in a line: ATG_CAR_TRANS: Attagene TRANS-FACTORIAL HepG2 Assay for human Constitutive Androstane Receptor (CAR) (AID 2282969; active = hit-call score of the fitted dose curve at least 0.9, where 1 is the maximum;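 note: activators raise reporter mRNA above DMSO so AC50 marks induction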). The conditions noted are these: HepG2 Attagene TRANS-FACTORIAL CAR reporter. The procedure, abridged: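 HepG2 cells transiently transfected with GAL4-UAS reporter units; TRANS format reads activity of exogenous chimeric NR-Gal4 protein. After 24 h dosing, reporter mRNA quantified by RT-PCR, 6-FAM labelling and capillary electrophoresis; gain of signal fitted against DMSO.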
Sequence of Nuclear receptor subfamily 1 group I member 3 (Homo sapiens) (Q14994 whole entry, looked up, the tested form may be a part): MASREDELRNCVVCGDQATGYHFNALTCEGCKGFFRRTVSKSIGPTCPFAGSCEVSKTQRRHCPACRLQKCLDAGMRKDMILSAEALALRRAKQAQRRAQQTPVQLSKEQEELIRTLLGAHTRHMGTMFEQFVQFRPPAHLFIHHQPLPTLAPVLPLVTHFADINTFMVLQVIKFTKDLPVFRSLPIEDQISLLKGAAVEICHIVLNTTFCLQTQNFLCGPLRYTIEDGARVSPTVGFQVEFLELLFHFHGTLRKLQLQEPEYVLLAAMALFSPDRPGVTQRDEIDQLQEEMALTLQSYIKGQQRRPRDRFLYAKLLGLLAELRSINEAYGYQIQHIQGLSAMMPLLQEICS

Assay [18] can be described thus: ATG_RORE_CIS: Attagene CIS-FACTORIAL HepG2 Assay for human RAR-related Orphan Receptor Element (RORE) (AID 2282959). The conditions noted are these: HepG2 Attagene cis-factorial RORE reporter, mRNA; actives raise or lower the signal. The procedure, abridged:
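Readout: fluorescent reporter mRNA by RT-PCR plus capillary electrophoresis, 24 h after dosing transfected HepG2 cells. Endogenous transcription factor activity on a cis promoter element is measured. Gain or loss of signal fitted against DMSO.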

The target of assay [19] is Estrogen-related receptor gamma (Homo sapiens) (UniProt P62508). The experiment in a line: ATG_ERRg_TRANS: Attagene TRANS-FACTORIAL HepG2 Assay for human Estrogen-Related Receptor gamma (ERRg) (AID 2282977; active = hit-call score of the fitted dose curve at least 0.9, where 1 is the maximum;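 note: hits increase reporter signal over DMSO so potencies reflect activators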). The settings on record: HepG2 Attagene TRANS reporter, ERRg transactivation. The procedure, abridged: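 Transient HepG2 transfectants, 24 h compound exposure, GAL4-UAS reporter mRNA by RT-PCR/6-FAM labelling/capillary electrophoresis; positive direction vs DMSO.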
Sequence of Estrogen-related receptor gamma (Homo sapiens) (P62508 whole entry, looked up, the tested form may be a part): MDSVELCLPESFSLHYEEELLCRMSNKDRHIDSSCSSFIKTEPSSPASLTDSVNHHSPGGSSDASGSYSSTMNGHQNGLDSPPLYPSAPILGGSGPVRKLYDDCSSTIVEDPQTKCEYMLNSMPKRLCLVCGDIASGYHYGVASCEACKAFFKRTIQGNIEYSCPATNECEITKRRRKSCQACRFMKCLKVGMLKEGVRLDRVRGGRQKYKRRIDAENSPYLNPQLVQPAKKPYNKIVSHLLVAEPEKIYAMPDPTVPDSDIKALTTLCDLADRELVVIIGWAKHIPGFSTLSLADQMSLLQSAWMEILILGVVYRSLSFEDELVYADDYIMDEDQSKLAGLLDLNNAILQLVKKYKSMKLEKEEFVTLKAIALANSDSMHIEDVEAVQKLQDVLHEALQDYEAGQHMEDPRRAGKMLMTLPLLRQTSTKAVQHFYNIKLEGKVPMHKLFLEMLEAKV

Sequence of X-box-binding protein 1 (Homo sapiens) (P17861 whole entry, looked up): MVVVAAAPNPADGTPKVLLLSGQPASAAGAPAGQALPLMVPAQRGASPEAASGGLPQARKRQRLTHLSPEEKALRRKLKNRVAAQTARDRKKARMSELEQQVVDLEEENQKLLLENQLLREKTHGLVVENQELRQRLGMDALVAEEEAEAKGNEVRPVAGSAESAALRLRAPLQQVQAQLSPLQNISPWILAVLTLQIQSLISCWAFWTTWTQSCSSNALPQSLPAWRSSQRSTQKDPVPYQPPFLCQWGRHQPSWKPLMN
Sequence of Signal transducer and activator of transcription 3 (Homo sapiens) (P40763 whole entry, looked up): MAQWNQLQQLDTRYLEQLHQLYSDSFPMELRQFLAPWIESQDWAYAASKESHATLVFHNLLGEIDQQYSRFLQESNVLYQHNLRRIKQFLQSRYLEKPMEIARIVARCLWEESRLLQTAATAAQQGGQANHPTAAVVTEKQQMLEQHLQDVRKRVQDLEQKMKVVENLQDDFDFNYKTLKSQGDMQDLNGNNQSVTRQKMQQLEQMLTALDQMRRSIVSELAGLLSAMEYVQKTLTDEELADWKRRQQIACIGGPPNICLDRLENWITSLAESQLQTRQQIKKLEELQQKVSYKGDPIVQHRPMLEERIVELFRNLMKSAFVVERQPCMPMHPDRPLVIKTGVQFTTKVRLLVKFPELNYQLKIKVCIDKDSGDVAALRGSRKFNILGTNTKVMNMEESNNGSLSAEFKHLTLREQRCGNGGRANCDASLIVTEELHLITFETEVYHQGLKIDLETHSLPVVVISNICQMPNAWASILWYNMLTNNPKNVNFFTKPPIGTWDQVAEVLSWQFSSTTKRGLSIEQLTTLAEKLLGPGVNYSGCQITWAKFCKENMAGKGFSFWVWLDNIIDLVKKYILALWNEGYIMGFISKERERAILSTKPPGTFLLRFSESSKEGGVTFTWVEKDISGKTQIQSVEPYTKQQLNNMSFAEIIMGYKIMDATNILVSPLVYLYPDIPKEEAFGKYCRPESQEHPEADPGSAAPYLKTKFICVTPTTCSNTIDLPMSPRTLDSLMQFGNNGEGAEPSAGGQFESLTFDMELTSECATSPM
Sequence of Estrogen receptor (Homo sapiens) (P03372 whole entry, looked up, the tested form may be a part): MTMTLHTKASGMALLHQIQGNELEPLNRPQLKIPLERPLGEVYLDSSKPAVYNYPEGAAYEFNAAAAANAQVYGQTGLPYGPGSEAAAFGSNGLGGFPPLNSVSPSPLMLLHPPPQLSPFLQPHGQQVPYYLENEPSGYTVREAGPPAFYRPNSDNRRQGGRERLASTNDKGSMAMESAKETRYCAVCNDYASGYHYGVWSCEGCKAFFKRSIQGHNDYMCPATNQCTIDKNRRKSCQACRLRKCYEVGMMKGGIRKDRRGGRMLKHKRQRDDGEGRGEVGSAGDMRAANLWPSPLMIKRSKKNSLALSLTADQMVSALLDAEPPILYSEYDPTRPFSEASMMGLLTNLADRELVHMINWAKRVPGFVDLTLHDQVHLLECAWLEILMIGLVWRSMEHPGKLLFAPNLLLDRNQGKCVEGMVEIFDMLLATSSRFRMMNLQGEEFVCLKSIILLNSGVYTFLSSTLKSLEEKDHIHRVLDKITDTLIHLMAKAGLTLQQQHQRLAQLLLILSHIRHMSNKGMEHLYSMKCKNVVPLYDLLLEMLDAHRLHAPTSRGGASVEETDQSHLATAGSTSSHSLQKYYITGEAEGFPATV
Sequence of Paired box protein Pax-6 (Homo sapiens) (P26367 whole entry, looked up): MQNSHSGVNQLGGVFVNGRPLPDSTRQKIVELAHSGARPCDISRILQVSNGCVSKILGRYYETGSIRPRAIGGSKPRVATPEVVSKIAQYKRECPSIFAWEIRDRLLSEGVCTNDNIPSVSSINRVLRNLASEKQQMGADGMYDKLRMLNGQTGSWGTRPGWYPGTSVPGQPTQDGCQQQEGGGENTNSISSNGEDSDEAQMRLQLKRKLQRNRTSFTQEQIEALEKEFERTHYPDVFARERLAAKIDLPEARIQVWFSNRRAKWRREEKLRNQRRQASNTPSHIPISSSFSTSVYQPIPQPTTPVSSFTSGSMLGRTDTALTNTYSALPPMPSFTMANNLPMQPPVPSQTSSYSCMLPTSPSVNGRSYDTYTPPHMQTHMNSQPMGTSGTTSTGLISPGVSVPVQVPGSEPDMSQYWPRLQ

Take `CC(CC=O)c1ccccc1` (configuration not stated): the call in [1], in assay [2], in [3], in assay [4], in assay [5] and in [6] was inactive. Further, the result in [7], in [8], in [9], in [10], in assay [12] and in [13] was inactive. The compound was called inactive in assay [14] and in assay [15]. Besides, the AC50 in assay [11] is 7.03 µM (active).
For `Nc1ccc(N)c(Cl)c1`, the AC50 in [1] was 52.9 µM (active); in assay [16] it was 8.87 µM (active); in assay [5], 43.7 µM (active); in [11], 33.4 µM (active); in [12], 25.5 µM (active). For the same compound, the compound was classed as inactive in assay [3], in assay [6], in [7], in [8], in [9] and in [10]. For the same compound, the compound was called inactive in assay [17] and in assay [14].
Take `C#CC1(O)CC[C@H]2[C@@H]3CCC4=CCCC[C@@H]4[C@H]3CC[C@@]21C` (some centres not stated): the compound was classed as inactive in assay [1], in assay [3], in [4], in [6], in assay [11] and in [13]. Also, the compound was called inactive in assay [14], in assay [15] and in assay [19]. In addition, the AC50 was 33.4 µM (active) in [2]; 41.7 µM (active) in assay [18]; 27.4 µM (active) in assay [5]; 16.7 µM (active) in assay [7]; 16.8 µM (active) in [9]; 9.28 µM (active) in [10]. Besides, the half-maximal activity concentration (AC50) in assay [12] is 0.00914 µM (active).
`CC(C)(c1cc(Br)c(OCCO)c(Br)c1)c1cc(Br)c(OCCO)c(Br)c1`: the concentration at half-maximal activity (AC50) in assay [1] was 17.4 µM (active); in [5], 18 µM (active); in [7] it was 15.3 µM (active); in assay [8] it was 7.14 µM (active); in assay [9], 27 µM (active); in assay [11], 1.22 µM (active). Besides, the concentration at half-maximal activity (AC50) in assay [13] is 30.1 µM (active). Also, the result in [2], in [3], in assay [4], in assay [6], in [12] and in assay [14] was inactive.

These data come from PubChem BioAssay (EPA / NIEHS).
